Results reported in PubChem BioAssay (NCATS).
Records with an inconclusive call do not appear. The call rests on the fitted dose curve; in most records, active means well fitted inhibition curve with a large enough effect; inconclusive means small, poorly fitted or top-dose-only effect; inactive means flat fitted curve, though single readings scatter.

Assay: qHTS for Inhibitors of Plasmodium falciparum (DD2) proliferation (AID 504314);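 further: parasite DNA measured by SYBR Green fluorescence after red cell lysis; plate controls were DMSO vehicle for no effect and artemisinin wells for full effect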
Settings: P. falciparum Dd2 in erythrocytes, SYBR Green growth, 72 h; series mostly up to 1.12 µM; activity, negative = inhibition: at the top concentration
Outline: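 SYBR Green growth assay: 72 h compound exposure of infected red cells (2.5% hematocrit, 0.3% parasitemia), then lysis and overnight dye staining, fluorescence 485/535 nm. Values scaled between DMSO and 0.29 uM artemisinin controls.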

activity, negative = inhibition, inactive:
COC(=O)N1CCc2cc(OC)c(OC)cc2C1Cc1ccc(OC)cc1 (centres undefined) 0.758% [at 6.11 µM]
COC(=O)C1=C(C(=O)OC)[C@@H]2Nc3ccccc3[C@@]23C[C@@H](C(=O)OC)N(C(=O)c2ccco2)C3=N1 -2.55%
COC(=O)N[C@@H](c1cccc(C)c1)C(C(C)=O)C(=O)OC (some centres undefined) -3.3% [at 6.11 µM]
COC(=O)c1ccccc1S(=O)(=O)N1CCc2nc(COc3ccccc3)c3c(c2C1)CO[C@@H](C)C3 -2.73%
CCCCC1=CC2=CC(=O)C(C)(OC(=O)CC)C(=O)C2=CN1CCc1c[nH]c2ccccc12 (centres undefined) 2.79%
CCN1C(=O)[C@@H]2[C@H]3[C@H](O)[C@H](O)CC(=NO[C@@H](C)c4cc(-c5c(C)cc(C)cc5C)no4)[C@@H]3CC[C@H]2C1=O -9.63% [at 6.11 µM]
C=CCN1C=C2C(=O)C(C)(OC(=O)c3cnc4ccccc4n3)C(=O)C=C2C=C1/C=C/COC (centres undefined) -1.01%
COC(=O)CCC(=O)OC1(C)C(=O)C2=CN(Cc3ccc(OC)cc3)C(c3ccc(OC)cc3)=CC2=C(Br)C1=O (centres undefined) 0.139%
COC(=O)C1=C(C(=O)OC)[C@@H]2N(C)c3ccc(OC)cc3[C@@]23C[C@@H](C(=O)OC)N(S(=O)(=O)c2cccs2)C3=N1 4.42%
COC(=O)N[C@@H](c1ccccc1)[C@]1(C(=O)OC)CCCC1=O -2.13% [at 6.11 µM]
CCN1C(=O)N[C@@H](c2cccs2)C(C(=O)OC)=C1C 1.97%
COC(=O)[C@@H](NC(=O)N1CCc2nc(-c3ccc(OC)cc3C)c3c(c2C1)CO[C@@H](c1ccccc1)C3)C(C)C -1.36%
COC(=O)CCC(=O)OC1(C)C(=O)C=C2C=C(C3CC3)N(C3CCCCC3)C=C2C1=O (centres undefined) 0.823%
COC(=O)[C@]1(C)C=C[C@@H](C)[C@H](c2ccccc2Br)N1C(=O)C(F)(F)F -0.568% [at 6.11 µM]
CCOC(=O)N1C2=NC(C(=O)OC)=C(C(=O)OC)[C@@H]3N(C)c4ccc(OC)cc4[C@]23C[C@H]1C(=O)OC 2.7%
C[C@@H](c1ccccc1)N1C(=O)[C@@H]2[C@H]3[C@H](O)[C@H](O)CC(=NNC(=O)OCc4ccccc4)[C@@H]3CC[C@H]2C1=O -10.9% [at 6.11 µM]
CCCNC(=O)N1C2=NC(C(=O)OC)=C(C(=O)OC)[C@@H]3Nc4ccccc4[C@]23C[C@H]1C(=O)OC -4.96% [at 6.11 µM]
CC=Cc1cc2ccccc2c2c(C(=O)OC)c(C(=O)OC)c(C(=O)OC)n12 -1.16% [at 6.11 µM]
COC(=O)C1=C(C(=O)OC)[C@@H]2Nc3ccccc3[C@@]23C[C@@H](C(=O)OC)N(C(=O)c2ccc(Br)cc2)C3=N1 -4.38%
CC1(OC(=O)C2CCCC2)C(=O)C=C2C=C(c3ccsc3)N(c3ccc(CO)cc3)C=C2C1=O (centres undefined) -5.75%
C=CCOC(=O)N[C@H](C(C(=O)OC)=C(C)NCc1ccccc1)c1ccc(C)cc1 -6.13% [at 6.11 µM]
COC(=O)C1=C(C)N(Cc2ccco2)C(=O)N[C@@H]1c1ccco1 2.96%
C=CCN1c2ccccc2[C@]23C[C@@H](C(=O)OC)N(C(=O)COCc4ccccc4)C2=NC(C(=O)OC)=C(C(=O)OC)[C@H]13 4.56%
COC(=O)CCCC1=CC2=C(c3ccccc3)C(=O)C(C)(OC(=O)C3CCCC3)C(=O)C2=CN1C1CCCC1 (centres undefined) -0.934%
CCCCc1nc2c(c3c1C[C@H](C)OC3)CN(S(=O)(=O)c1ccc(Cl)c3nonc13)CC2 -5.37%
CC#CCN1c2ccccc2[C@]23C[C@@H](C(=O)OC)N(C(C)=O)C2=NC(C(=O)OC)=C(C(=O)OC)[C@H]13 3.19%
C=C(C(C)=O)C(O)c1cccs1 (centres undefined) -9.04% [at 6.11 µM]
CC(C)(C)OC(=O)NCCCC1=CC2=CC(=O)C(C)(OC(=O)c3cccs3)C(=O)C2=CO1 (centres undefined) -1.47% [at 6.11 µM]
COC/C=C/C1=CC2=CC(=O)C(C)(OC(=O)c3cnc4ccccc4n3)C(=O)C2=CN1CCOC (centres undefined) -3.94%
COC(=O)C1=C(C(=O)OC)[C@@H]2N(C)c3ccc(OC)cc3[C@@]23C[C@@H](C(=O)OC)N(S(=O)(=O)c2ccc4c(c2)OCCN4C)C3=N1 -0.857%
CCCCC1=CC2=C(c3ccco3)C(=O)C(C)(OC(=O)c3ccc(OC)cc3)C(=O)C2=CN1CCc1c[nH]c2ccccc12 (centres undefined) -0.0948%
O=C(NS(=O)(=O)c1ccc(F)cc1)O[C@@H]1C(=O)c2cc(Br)ccc2O[C@H]1c1ccc2c(c1)OCO2 -1.04% [at 6.11 µM]
CCCCC1=CC2=C(c3ccco3)C(=O)C(C)(OC(=O)c3ccc(OC)cc3)C(=O)C2=CN1C1CCCC1 (centres undefined) 0.068%
COC(=O)CCC(=O)OC1(C)C(=O)C2=CN(C(CO)CO)C(c3ccc(OC)cc3)=CC2=C(Br)C1=O (centres undefined) -1.49%
